The panel holds about 83,000 compounds, 20% with a hit somewhere; the sample as a whole holds those more often.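 Results are percent growth after 48 hours of single-concentration exposure. 100 means growth as in untreated cells, lower positive values show inhibition; negative values down to -100 show cell death.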 Unmarked numbers belong to inactive results. Calls of active or inactive are those of the source. The calls were made as follows: active = growth percent below 10; inactive = the rest.
tested on: NCI-H23 lung; test: NCI-60 one-dose screen, 48 h (100 = growth as untreated, 0 = no growth, -100 = all killed); conditions: 10 µM unless noted

In order of rising growth:
1. CCN1C(=O)N(CC)C2NNC(Sc3c(C(=O)O)c4ccccc4n(CC(C)C)c3=O)=NC21 (stereo unspecified)  10.7%
2. CCN1C(=O)N(CC)C2NNC(Sc3c(C(=O)O)c4ccccc4n(CCC(C)C)c3=O)=NC21 (stereo unspecified)  10.7%
3. N/C(=N\c1nc2ccccc2s1)NC(=O)Nc1ccccc1[N+](=O)[O-]  14.3%
4. O=C(Nc1ccc(-c2ccc3c(c2)NC(=O)/C3=C\c2ccc[nH]2)cc1)Nc1ccc(Cl)c(C(F)(F)F)c1  15.4%
5. Cc1ccc(Nc2nnc(-c3c[nH]c4ccccc34)o2)c(C)c1  16.2%
6. C=CC[n+]1cccc2c3ccccc3ccc21  27.4%
7. Cc1nn(-c2ccccc2)c2nc(C)n(CC(=O)N/N=C/c3ccccc3O)c(=O)c12  28.8%
8. Cn1ncc2c(N)nc(Oc3ccccc3-c3ccccc3)nc21  29.6%
9. Cc1ccc(C(=O)Nc2cc(-c3ccncc3)cc(C(F)(F)F)c2)cc1C#Cc1cnc2cccnn12  35.5%
10. COc1ccc(/C=C/c2nc3ccccc3c(=O)n2CC(=O)Nc2ccccc2)cc1  42.6%
11. Fc1cccc(CNc2nc(SCCN3CCOCC3)nc3c2cnn3CC(Cl)c2ccc(Br)cc2)c1 (stereo unspecified)  46.2%
12. Clc1ccc(CNc2nc(SCCN3CCOCC3)nc3c2cnn3CC(Cl)c2ccc(Br)cc2)cc1 (stereo unspecified)  49.4%
13. Nc1nn2c(-c3cc4cc(Br)ccc4oc3=O)ccnc2c1N=Nc1ccc(S(N)(=O)=O)cc1  50.6%
14. O=C1Nc2ccccc2/C1=C\c1ccc(OCC(=O)c2ccc(Br)cc2)cc1  50.9%
15. Cc1ccccc1NC(=O)c1cccc(NC(=O)CCl)c1  52.8%
16. COc1ccc(OC)c(Cn2cc(C#N)c(N)c2C(=O)c2ccc(Br)cc2)c1  54.4%
17. COc1cc(CNC(=O)C[C@H](C)CCC=C(C)C)ccc1OCc1cn(-c2ccc(Br)cc2)nn1  60.1%
18. COc1ccc2nc(NC(=O)c3ccc(N(C)C)cc3)sc2c1  66.2%
19. NC(=O)c1ccc(-c2ccc3ncnc(N4CCc5cc(F)c(Cl)cc54)c3c2)cn1  70.9%
20. Cn1cc(Nc2ncnc(-c3ccc(N4CCCC4)c(C#N)c3)n2)cn1  86%
21. CC1=C(C(=O)OCc2ccccc2)C(c2ccc(N(C)C)cc2)n2c(nc3ccccc32)N1 (stereo unspecified)  90.8%
22. CCCCNc1ccc2c3c(cccc13)C(=O)N(c1cccc(-c3nn(-c4ccccc4)cc3-c3nc4ccccc4s3)c1)C2=O  93.1%
23. Cc1ccc(C(C(=O)NC2CCCCC2)N(Cc2ccccc2Cl)C(=O)c2ccc(CN3CCOCC3)o2)o1 (stereo unspecified)  93.8%
24. CC1=C(C)C(=O)C(N2CCSCC2)=CC1=O  93.9%
25. COc1ccc2[nH]c(=O)c(CSc3ccccc3Nc3nccc(-c4ccc5c(c4)OCO5)n3)cc2c1  94.9%
26. Cc1ccc(-c2cc(-c3ccccc3)[nH]c(=O)c2C#N)cc1  96.4%
27. CN1C(=O)/C(=C/c2ccco2)S/C1=N/c1nccs1  97.3%
28. CCN(C(=O)CN1C(=O)/C(=C/c2ccco2)SC1=S)C1CCS(=O)(=O)C1 (stereo unspecified)  99.9%
29. CN(C(=O)CN1C(=O)/C(=C/c2ccco2)SC1=S)C1CCS(=O)(=O)C1 (stereo unspecified)  100%

For `O=C(c1ccc(Cl)cc1)C1[C@H](c2ccccc2Cl)[C@@H](c2ccccc2)NC12C(=O)Nc1ccccc12` (stereo partly specified), the growth was -50.2% (active).
With `CCc1ccc(SC2c3cc(OC)ccc3Oc3nc(N)c(C#N)c(N)c32)cc1` (stereo unspecified) the growth was -5.83% (active).
For `O=C(N/N=C/c1ccc(B(O)O)s1)c1[nH]c2ccc(Br)cc2c1-c1ccccc1`, the growth was -94.9% (active).
`Cc1ccc(Cl)cc1NC(=O)N/C(N)=N/c1nc2ccccc2s1` was tested, and the growth was -9.8% (active).
In the case of `CN(C)c1ccc(/C=C/c2n(Cc3ccc4ccccc4c3)c3ccccc3[n+]2Cc2ccc3ccccc3c2)cc1`, the growth is reported as -91.4% (active).
In the case of `O=C(N/N=C/c1ccoc1)c1[nH]c2ccc(Br)cc2c1-c1ccccc1`, the growth is reported as -96.6% (active).
In the case of `COc1cccc2nc(Nc3cccc(NC(=O)c4ccc(CN5CCN(C)CC5)c(C(F)(F)F)c4)c3)ccc12`, the growth is reported as -97.8% (active).
With `COc1cc(/C=C/C(=O)c2cnn(-c3cc(=O)[nH]c4ccc(Br)cc34)c2C)cc(OC)c1OC` the growth was -63.4% (active).
In the case of `S=C(Nc1ccc(OCc2nc3ccc(Cl)cc3[nH]2)cc1)NC1CCCCC1`, the growth is reported as -68.3% (active).

tested on: NCI-H226 lung; test: as above; conditions: 10 µM unless noted

In order of rising growth:
1. Cc1nn(-c2ccccc2)c2nc(C)n(CC(=O)N/N=C/c3ccccc3O)c(=O)c12  21.6%
2. Fc1cccc(CNc2nc(SCCN3CCOCC3)nc3c2cnn3CC(Cl)c2ccc(Br)cc2)c1 (stereo unspecified)  27.5%
3. Cc1ccc(C(=O)Nc2cc(-c3ccncc3)cc(C(F)(F)F)c2)cc1C#Cc1cnc2cccnn12  27.9%
4. N/C(=N\c1nc2ccccc2s1)NC(=O)Nc1ccccc1[N+](=O)[O-]  29.1%
5. CCN1C(=O)N(CC)C2NNC(Sc3c(C(=O)O)c4ccccc4n(CCC(C)C)c3=O)=NC21 (stereo unspecified)  30.4%
6. Cc1ccccc1NC(=O)c1cccc(NC(=O)CCl)c1  42.4%
7. Cc1ccc(Nc2nnc(-c3c[nH]c4ccccc34)o2)c(C)c1  43.9%
8. Cn1ncc2c(N)nc(Oc3ccccc3-c3ccccc3)nc21  45.2%
9. CCN1C(=O)N(CC)C2NNC(Sc3c(C(=O)O)c4ccccc4n(CC(C)C)c3=O)=NC21 (stereo unspecified)  51.2%
10. COc1ccc2nc(NC(=O)c3ccc(N(C)C)cc3)sc2c1  56.9%
11. C=CC[n+]1cccc2c3ccccc3ccc21  58%
12. Cn1cc(Nc2ncnc(-c3ccc(N4CCCC4)c(C#N)c3)n2)cn1  60.6%
13. Clc1ccc(CNc2nc(SCCN3CCOCC3)nc3c2cnn3CC(Cl)c2ccc(Br)cc2)cc1 (stereo unspecified)  62.6%
14. COc1ccc(OC)c(Cn2cc(C#N)c(N)c2C(=O)c2ccc(Br)cc2)c1  64.9%
15. O=C(Nc1ccc(-c2ccc3c(c2)NC(=O)/C3=C\c2ccc[nH]2)cc1)Nc1ccc(Cl)c(C(F)(F)F)c1  65.8%
16. CC1=C(C(=O)OCc2ccccc2)C(c2ccc(N(C)C)cc2)n2c(nc3ccccc32)N1 (stereo unspecified)  70.1%
17. COc1cc(CNC(=O)C[C@H](C)CCC=C(C)C)ccc1OCc1cn(-c2ccc(Br)cc2)nn1  70.2%
18. O=C1Nc2ccccc2/C1=C\c1ccc(OCC(=O)c2ccc(Br)cc2)cc1  71.6%
19. COc1ccc2[nH]c(=O)c(CSc3ccccc3Nc3nccc(-c4ccc5c(c4)OCO5)n3)cc2c1  76.1%
20. Nc1nn2c(-c3cc4cc(Br)ccc4oc3=O)ccnc2c1N=Nc1ccc(S(N)(=O)=O)cc1  77.6%
21. NC(=O)c1ccc(-c2ccc3ncnc(N4CCc5cc(F)c(Cl)cc54)c3c2)cn1  83.3%
22. CCCCNc1ccc2c3c(cccc13)C(=O)N(c1cccc(-c3nn(-c4ccccc4)cc3-c3nc4ccccc4s3)c1)C2=O  83.5%
23. Cc1ccc(-c2cc(-c3ccccc3)[nH]c(=O)c2C#N)cc1  86.8%
24. CC1=C(C)C(=O)C(N2CCSCC2)=CC1=O  88.7%
25. CCN(C(=O)CN1C(=O)/C(=C/c2ccco2)SC1=S)C1CCS(=O)(=O)C1 (stereo unspecified)  99.1%
26. CN(C(=O)CN1C(=O)/C(=C/c2ccco2)SC1=S)C1CCS(=O)(=O)C1 (stereo unspecified)  100%
27. Cc1ccc(C(C(=O)NC2CCCCC2)N(Cc2ccccc2Cl)C(=O)c2ccc(CN3CCOCC3)o2)o1 (stereo unspecified)  101%
28. CN1C(=O)/C(=C/c2ccco2)S/C1=N/c1nccs1  113%

For `O=C(c1ccc(Cl)cc1)C1[C@H](c2ccccc2Cl)[C@@H](c2ccccc2)NC12C(=O)Nc1ccccc12` (stereo partly specified), the growth was -67.5% (active).
For `CCc1ccc(SC2c3cc(OC)ccc3Oc3nc(N)c(C#N)c(N)c32)cc1` (stereo unspecified), the growth was -6.69% (active).
For `O=C(N/N=C/c1ccc(B(O)O)s1)c1[nH]c2ccc(Br)cc2c1-c1ccccc1`, the growth was -45.2% (active).
With `COc1ccc(/C=C/c2nc3ccccc3c(=O)n2CC(=O)Nc2ccccc2)cc1` the growth was -26.4% (active).
With `Cc1ccc(Cl)cc1NC(=O)N/C(N)=N/c1nc2ccccc2s1` the growth was 0.832% (active).
`CN(C)c1ccc(/C=C/c2n(Cc3ccc4ccccc4c3)c3ccccc3[n+]2Cc2ccc3ccccc3c2)cc1` was tested, and the growth was -65.2% (active).
In the case of `O=C(N/N=C/c1ccoc1)c1[nH]c2ccc(Br)cc2c1-c1ccccc1`, the growth is reported as -66.2% (active).
For `COc1cccc2nc(Nc3cccc(NC(=O)c4ccc(CN5CCN(C)CC5)c(C(F)(F)F)c4)c3)ccc12`, the growth was -93.4% (active).
For `COc1cc(/C=C/C(=O)c2cnn(-c3cc(=O)[nH]c4ccc(Br)cc34)c2C)cc(OC)c1OC`, the growth was -28% (active).
`S=C(Nc1ccc(OCc2nc3ccc(Cl)cc3[nH]2)cc1)NC1CCCCC1` was tested, and the growth was -1.48% (active).
